Measured values published in PubChem BioAssay AID588683 (Broad Institute, 2011).
Results with a measured potency or affinity are listed apart. Activity calls are given as the source filed them. How the calls were made is not given here.

target: Kelch-like ECH-associated protein 1 (Homo sapiens) + Nuclear factor erythroid 2-related factor 2 (Homo sapiens) (UniProt Q14145+Q16236); experiment: Keap1-Nrf2 protein-protein interaction inhibitors, dose response, biochemical, fluorescence polarization, cherry-picked samples (AID 588683); conditions: Keap1/Nrf2 peptide fluorescence polarization, plate reader; series mostly up to 26 µM;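 further: Kelch domain of Keap1 binding a fluorescein-labelled 9mer Nrf2 peptide; more negative means stronger inhibition of peptide binding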
Sequence (Q14145 whole entry, looked up, the tested form may be a part): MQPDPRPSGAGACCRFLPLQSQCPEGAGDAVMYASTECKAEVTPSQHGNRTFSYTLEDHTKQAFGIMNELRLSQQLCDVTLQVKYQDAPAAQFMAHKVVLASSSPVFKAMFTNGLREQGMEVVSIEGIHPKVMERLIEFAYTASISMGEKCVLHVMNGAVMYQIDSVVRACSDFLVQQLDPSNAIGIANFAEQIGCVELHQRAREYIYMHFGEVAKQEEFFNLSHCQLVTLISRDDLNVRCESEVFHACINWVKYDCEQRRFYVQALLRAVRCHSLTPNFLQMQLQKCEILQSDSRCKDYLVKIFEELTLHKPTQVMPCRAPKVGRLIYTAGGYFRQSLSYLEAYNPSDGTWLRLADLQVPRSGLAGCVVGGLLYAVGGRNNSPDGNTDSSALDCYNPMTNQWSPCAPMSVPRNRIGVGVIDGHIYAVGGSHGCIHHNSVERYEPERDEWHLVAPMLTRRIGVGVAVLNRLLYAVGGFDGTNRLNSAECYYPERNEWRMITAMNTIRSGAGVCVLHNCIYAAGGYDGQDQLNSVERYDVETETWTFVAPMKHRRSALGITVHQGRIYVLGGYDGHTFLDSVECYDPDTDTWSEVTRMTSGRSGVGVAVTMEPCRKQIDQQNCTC
Sequence (Q16236 whole entry, looked up, the tested form may be a part): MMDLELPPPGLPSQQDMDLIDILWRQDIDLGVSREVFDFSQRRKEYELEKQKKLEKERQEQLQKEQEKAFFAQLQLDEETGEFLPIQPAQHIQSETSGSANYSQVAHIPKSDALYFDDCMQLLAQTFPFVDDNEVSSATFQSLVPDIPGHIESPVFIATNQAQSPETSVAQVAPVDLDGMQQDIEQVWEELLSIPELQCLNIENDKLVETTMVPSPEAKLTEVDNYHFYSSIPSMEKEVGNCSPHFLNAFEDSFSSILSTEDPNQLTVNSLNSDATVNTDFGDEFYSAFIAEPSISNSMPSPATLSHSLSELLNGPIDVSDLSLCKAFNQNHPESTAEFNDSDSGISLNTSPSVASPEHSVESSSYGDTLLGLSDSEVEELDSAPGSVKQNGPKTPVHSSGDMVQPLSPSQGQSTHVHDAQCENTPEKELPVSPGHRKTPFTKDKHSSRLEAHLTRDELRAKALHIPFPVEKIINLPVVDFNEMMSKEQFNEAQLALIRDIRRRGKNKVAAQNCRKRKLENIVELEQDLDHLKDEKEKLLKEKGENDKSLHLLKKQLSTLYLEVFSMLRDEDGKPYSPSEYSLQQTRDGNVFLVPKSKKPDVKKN

| Compound | outcome |
| --- | --- |
| O=C(CCCCl)NC(=S)Nc1ccc(N2CCOCC2)cc1 | inactive |
| Cn1c(SCC(=O)c2cc(Cl)c(Cl)s2)nnc1-c1ccco1 | inactive |
| COC(=O)c1cc(N2CCN(C)CC2)nc2ccccc12 | inactive |
| Cc1ccc(NC(=O)CN2C(=O)NC3(CCCCCC3)C2=O)cc1Cl | inactive |
| Cc1snc(S(=O)(=O)/C(C#N)=N/Nc2cccc(C(F)(F)F)c2)c1C#N | inactive |
| CC(=O)Nc1c(N)c2ccccc2oc1=O | inactive |
| CN(C)CCN(C)Cc1c2ccccc2c(CN(C)CCN(C)C)c2ccccc12 | inactive |
| COC(=O)c1ccc(OC(=O)CN2C(=O)c3ccccc3C2=O)cc1 | inactive |
| Cc1cccn2c(=O)c3cc(S(=O)(=O)c4ccccc4)c(=N)n(Cc4cccnc4)c3nc12 | inactive |
| CN(C)c1ccc2cc(S(=O)(=O)O)cc(O)c2c1 | inactive |
| COc1ccc(NC(=O)Cc2ccsc2)cc1S(=O)(=O)N1CCOCC1 | inactive |
| CCCC(=O)Nc1ccc(C(=O)NCCCn2ccnc2)cc1 | inactive |
| O=C(NC1(O)C(=O)c2ccccc2C1=O)c1c(Cl)cccc1Cl | inactive |
| Oc1[nH]c2ccccc2c1N=Nc1ccccc1F | inactive |
| C=CCOC(=O)C1=C[C@H](c2csc3ccccc23)C[C@H](OCc2ccc(CO)cc2)O1 | inactive |
| C=CCn1c(O)c(CN2CCOCC2)c(C)c(C#N)c1=O | inactive |
| COc1ccc(C2N3CC4(C)CN2CC(C)(C3)C4O)cc1 (centres undefined) | inactive |
| Nc1nc(SCC(=O)Nc2cc(C(F)(F)F)ccc2N2CCOCC2)n[nH]1 | inactive |
| O=C(O)c1cc(N2N=C(C(F)(F)F)/C(=C/C=C/c3ccco3)C2=O)ccc1Cl | inactive |
